Experimental findings from PubChem BioAssay AID623994 (NMMLSC, 2012) are described below.

Results with a measured potency or affinity are listed apart. Active and inactive are the calls of the source.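 Rule for the calls: active = compounds whose fitted concentration for half the maximal dye retention is below 100 µM; inactive = the rest.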

For this assay, the target named is Multidrug resistance protein CDR2 (Candida albicans (strain SC5314 / ATCC MYA-2876)) (UniProt P78595). Put plainly: blockers of Nile Red efflux by Candida CDR2 – S. cerevisiae AD1-8u, singleplex, Cherry Pick2 set, dose response (AID 623994). Conditions: S. cerevisiae AD1-8u expressing CaCDR2, Nile Red efflux; series mostly up to 100 µM.
Multidrug resistance protein CDR2 (Candida albicans (strain SC5314 / ATCC MYA-2876)), sequence (P78595 whole entry, looked up): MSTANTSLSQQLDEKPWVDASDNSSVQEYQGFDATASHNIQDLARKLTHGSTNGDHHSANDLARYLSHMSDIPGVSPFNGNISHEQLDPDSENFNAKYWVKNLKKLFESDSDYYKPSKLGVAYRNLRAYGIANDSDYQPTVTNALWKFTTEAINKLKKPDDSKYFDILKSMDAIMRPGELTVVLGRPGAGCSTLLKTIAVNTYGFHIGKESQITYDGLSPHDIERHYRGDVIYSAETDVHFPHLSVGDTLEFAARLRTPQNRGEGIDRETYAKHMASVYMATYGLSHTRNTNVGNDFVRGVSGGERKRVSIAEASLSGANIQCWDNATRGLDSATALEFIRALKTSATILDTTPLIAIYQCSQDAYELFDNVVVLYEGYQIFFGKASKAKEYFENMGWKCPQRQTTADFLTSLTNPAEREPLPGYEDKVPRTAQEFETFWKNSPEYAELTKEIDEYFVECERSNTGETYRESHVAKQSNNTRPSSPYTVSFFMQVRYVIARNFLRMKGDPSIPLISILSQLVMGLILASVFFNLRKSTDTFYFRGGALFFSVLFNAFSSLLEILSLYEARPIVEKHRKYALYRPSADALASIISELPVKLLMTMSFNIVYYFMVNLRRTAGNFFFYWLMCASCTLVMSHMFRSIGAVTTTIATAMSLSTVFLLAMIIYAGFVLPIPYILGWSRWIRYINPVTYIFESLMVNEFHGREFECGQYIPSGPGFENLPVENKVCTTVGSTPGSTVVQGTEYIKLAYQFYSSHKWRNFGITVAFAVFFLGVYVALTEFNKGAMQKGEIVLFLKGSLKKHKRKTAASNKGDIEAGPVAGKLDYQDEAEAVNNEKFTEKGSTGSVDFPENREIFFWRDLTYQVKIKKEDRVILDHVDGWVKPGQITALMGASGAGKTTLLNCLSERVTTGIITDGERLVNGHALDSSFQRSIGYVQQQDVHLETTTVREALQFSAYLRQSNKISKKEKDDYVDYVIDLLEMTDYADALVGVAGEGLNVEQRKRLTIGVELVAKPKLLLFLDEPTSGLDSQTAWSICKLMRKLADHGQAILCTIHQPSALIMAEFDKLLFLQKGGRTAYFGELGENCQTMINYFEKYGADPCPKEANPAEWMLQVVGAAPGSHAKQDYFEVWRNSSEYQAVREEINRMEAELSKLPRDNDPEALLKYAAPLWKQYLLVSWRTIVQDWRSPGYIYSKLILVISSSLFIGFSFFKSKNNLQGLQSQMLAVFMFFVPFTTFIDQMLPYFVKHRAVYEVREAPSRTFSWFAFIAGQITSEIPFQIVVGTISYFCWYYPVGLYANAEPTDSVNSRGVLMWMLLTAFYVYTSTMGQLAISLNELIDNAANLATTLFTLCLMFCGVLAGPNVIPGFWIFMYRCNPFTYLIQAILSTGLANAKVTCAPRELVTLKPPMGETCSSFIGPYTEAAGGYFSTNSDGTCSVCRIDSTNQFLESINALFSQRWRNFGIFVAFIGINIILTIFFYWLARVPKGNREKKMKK
In the case of `O=C(C1CCCN(c2ncnc3c2nc2n3CCCCC2)C1)N1CCN(c2ccccc2F)CC1` (centres undefined), the compound was classed as inactive.
On to `COc1ccc(C(=O)OCCc2ccc(O)cc2)cc1`, for which the compound was called inactive.
Take `COc1cc(OC)c2c(-c3ccccc3)cc(=O)oc2c1C(CCN1CCCC(C)C1)c1ccc(N(C)C)cc1` (centres undefined): the compound was called inactive.
As for `Cc1ccc(C2CC(c3ccccc3)=NN2c2ccc(S(N)(=O)=O)cc2)cc1` (centres undefined), the entry is “inactive”; as for `O=C1C(Cc2ccccc2)Nc2ncnc(N3CCN(c4ccccc4)CC3)c2N1Cc1ccccc1` (centres undefined), “inactive”.
`O=C(c1ccoc1)N1CCC2(CC1)Oc1ccc(F)cc1C(=O)C21CC(c2ccccc2)=NO1` (centres undefined): the call was inactive.
As for `O=C(CSc1nnc(Cc2cccs2)n1Cc1ccco1)Nc1cccc(Cl)c1`, the entry is “inactive”.
As to `COc1ncccc1C(=O)NC1CCCc2c1cnn2-c1cc(C)cc(C)c1` (centres undefined), the outcome was inactive.
As for `Cc1ccc2c(c1)[C@H]1[C@H](CO2)[C@H](c2ccccc2)[C@]2(C)C(=O)Nc3cc(F)c(F)cc3C(=O)N12`, the entry is “inactive”.
Take `O=C(NCCc1ccc(Cl)cc1)C1CCC(CNc2nc(=S)[nH]c3ccccc23)CC1` (centres undefined): the call was inactive.
As for `COc1ccccc1C(=O)OCCc1ccccc1`, the entry is “inactive”; as for `O=C(C[n+]1cc(-c2ccccc2)n2c1CCC2)N1c2ccccc2Sc2ccccc21`, “inactive”.
As for `Cc1ccc(O)c(C(=O)c2cnc3c(c2)CN(C)C(=O)N3)c1`, the entry is “inactive”; as for `COc1ccc(-c2c[n+](CC(=O)N3c4ccccc4Sc4ccccc43)c3n2CCC3)cc1`, “inactive”.
As for `CC(C)C(=O)N1CCC2(CC1)Oc1ccc(F)cc1C(=O)C21CC(c2ccc(Cl)cc2)=NO1` (centres undefined), the entry is “inactive”.
Turning to `CCN(CC)CCC(c1ccc(N(C)C)cc1)c1c(OC)cc(OC)c2ccc(=O)oc12` (centres undefined), the call was inactive.
As for `COc1cc(OC)c2ccc(=O)oc2c1C(CCN1CCCC(C)C1)c1ccc(N(C)C)cc1` (centres undefined), the entry is “inactive”; as for `COc1cccc(-c2sc3ccc(OC)cc3c2-c2ccc(OCCN3CCOCC3)cc2)c1`, “inactive”.
As for `CCC(=O)N1CCN(c2ccc(Cl)cc2NC(=O)c2ccc3c(c2)OCCO3)CC1`, the entry is “inactive”.
For the compound `Cc1noc(C)c1C(=O)N1CCC2(CC1)Oc1ccc(F)cc1C(=O)C21CC(c2ccc(Cl)cc2)=NO1` (centres undefined), the compound was classed as inactive.
As for `CC1CN(c2nc3ccccc3nc2C(C#N)C(=O)NCc2ccc3c(c2)OCO3)CC(C)O1` (centres undefined), the entry is “inactive”.
As for `COc1cccc(N2CCN(C(=O)C3CCCN(c4ncnc5c4nc4n5CCCCC4)C3)CC2)c1` (centres undefined), the entry is “inactive”; as for `CC(C)C(=O)N1CCC2(CC1)Oc1ccc(F)cc1C(=O)C21CC(c2ccccc2)=NO1` (centres undefined), “inactive”; as for `O=C(C1CCCN(c2ncnc3c2nc2n3CCCCC2)C1)N1CCN(c2cccc(Cl)c2)CC1` (centres undefined), “inactive”.
As for `NS(=O)(=O)c1ccc(N2N=C(c3ccc(Br)cc3)CC2c2ccc(F)cc2)cc1` (centres undefined), the entry is “inactive”; as for `Cc1ccc(N2CCN(C(=O)C3CCCN(c4ncnc5c4nc4n5CCCCC4)C3)CC2)c(C)c1` (centres undefined), “inactive”; as for `Cc1cc(C(=O)NC2CC(C)(C)Cc3c2cnn3-c2ccc(F)cc2)no1` (centres undefined), “inactive”.
Take `CC(C)C(=O)N1CCN(c2ccccc2NC(=O)c2ccc3c(c2)OCCO3)CC1`: the call was inactive.
As for `Cc1ccc(C)c(N2CCN(C(=O)C3CCCN(c4ncnc5c4nc4n5CCCCC4)C3)CC2)c1` (centres undefined), the entry is “inactive”.
